Screen size: about 53,000 sequences; about 3,700 (7%) were called active. This excerpt belongs to a sample that is enriched for actives. Unmarked numbers belong to inactive results.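 The calls were made as follows: active = gene knockdowns whose robust z-score for IL-1 alpha signal is at least 2 or at most -2, so actives lie on both sides; inactive = the rest.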

The experiment in a line: Components of the Cytosolic LPS Sensing Pathway: Gene Identification via Genome-wide siRNA Screen. As to conditions: RAW264.7 macrophages, IL-1a HTRF, actives lie on both sides, screened at 100 nM (by protocol), cells primed 5 h with Pam3CSK4 first. From the text: Non-canonical inflammasome activation by cytosolic LPS is a critical component of the host response to Gram-negative bacterial infection, however we lack a comprehensive understanding of the cellular processes that control this pathway. Here we describe a genome-wide siRNA screen to identify genes regulating the mouse macrophage IL-1 alpha response to cytosolic LPS.
RAW264.7 cells were maintained in complete DMEM media, comprising DMEM with 4.5 g/L glucose, 10% FBS (Gemini Bio-Products, West Sacramento, CA), 2 mM Glutamine (Lonza) and 20 mM HEPES (Lonza), hereafter complete DMEM.
The RNAi screen was conducted in 384-well format using the Ambion Silencer Mouse Genome siRNA Library (#4391425), which consists of three unique, nonoverlapping, nonpooled siRNAs for each of 17,000 gene targets. siRNA reagents ([…]) were stamped into 384-well white flat-bottom microplates (Corning, 3570) using a Velocity11 VPrep liquid handling system (Agilent) integrated into a BioCel robotic platform (Agilent) in columns 1-22, leaving columns 23-24 empty for negative (Ambion, Negative control #1) and positive (mouse Casp4) controls, respectively. The median value of each plate's negative control column was used to normalize sample wells, and the positive control was used to assess transfection efficiency and assay performance.
Lipofectamine RNAiMAX Transfection Reagent ([…]; Invitrogen) was added in […] serum-free, antibiotic-free media to plate wells using a Thermo Scientific Matrix WellMate and Microplate Stacker. Plates were incubated for 45 min at room temperature to allow for the sufficient formation of siRNA-lipid complexes. Cells were seeded at a density of 1x10^4 cells per well in 20 microL media containing 20% (vol/vol) FBS without antibiotics. The final concentration of siRNA in each well was 100 nM. Cells were cultured for 48h at 37 degrees C in 5% CO2 before addition of […] of TLR ligand Pam3CSK4 for 5 hours. The medium was then removed, replaced with […] growth media and cell were transfected with […] of LipidA and TransIT-TKO (Mirus) for 24 hour. At the end of the LipidA treatment, […] of supernatant was transferred to a 384 Greiner Bio-one non-binding low volume plate and […] of IL-1a HTRF reagent (Cisbio, 62MIL1APEH) was added and incubated at room temperature overnight. The plates were read on an EnVision plate reader (PerkinElmer). Cell viability was measured by adding 20ul Cell Titer Glo to the original plate and running a luminescence read on the EnVision. The quantified IL-1a signal for each siRNA gene-targeted well was divided by the median of the negative control wells and multiplied by 100 to achieve a negative control normalized value for each well/siRNA. This normalized value was then used to generate a robust z-score by first taking the log of each value and then by subtracting the median and dividing by the […].
(TR-FRET usually uses a lanthanide donor and a delayed reading to cut background.)
Regarding GGGCAUGGGAUUUAAUUCUTT against Dnajc11, the z-score is 1.54.
GGGUGUAGCAUUGUCACAGTT against Olfr1133: the z-score is 2.32 (active).
Next, GCUAUGACUUCAACGACUATT against Pcsk4: -0.309; GGAAAAACUACUCAAGGAGTT against Evi5l: -0.0731; GCGGCUAGGAUUUCUGGGATT against Mindy3: 2.34 (active).
The figure for GCUGCACAAGUGCAUUUUUTT against Srp14 is -1.34; for CCAACUUUCUCUUAGGAAATT against Igfl3 it is -0.487; for GGAGAUAACAGAUCUGUUUTT against Fam114a2 it is -0.843.
As for GCCCAAGACGAAAAGAUACTT against Mrpl9, the z-score is 0.662.
Consider GGAGAAAGAAGCUAGUGAGTT against Gm6787, for which the z-score was -2.77 (active).
Regarding GCUUUCUGGGUAACAUAGGTT against Ubqln3, the z-score is -1.46.
The figure for GGAGAAGGAACUGUGUGAGTT against Nfkbil1 is -2.26 (active); for GCAUGAAAAGGUAUUACUCTT against Exoc6 it is 0.734; for GGAUUUUAAACAAAAGACCTT against Stard13 it is 0.718.
In the case of GGAUACAAAUCCAGAUUCUTT against Pex26, the z-score was -0.982.
As for CCAAUAUCUCCAAAUAGAATT against Atp8b1, the z-score was -0.974.
On to GCUAACUGCCUUGGGAAGATT against Lyl1, for which the z-score was 2.57 (active).
Turning to GAUUUAGCUUGGUGAACCGTT against Thoc6, the z-score was 0.754.
GGUCAUGCAAGACAAGAUCTT against Lrrc8c: the z-score is 0.487.
Take GGAAGAAAACACCAUUUUUTT against Irf6: the z-score is 3.12 (active).
The figure for GGCGGCCUUAGUAGAUAUCTT against Acsl4 is 0.677; for GGCUACCGAGACAAUGCUUTT against Pcmtd1 it is 0.232; for “GCUCAAUAGCUCAAAGUUUTT against Chsy3” it is -0.197.
Consider CGAAGAAUGACGAUGAUAUTT against Ppp4r3a, for which the z-score is -2.41 (active).
On to GGUCUUCAAUUUCUUCAAATT against 4930430F08Rik, for which the z-score was 0.928.
GGUUGUGACUACACUAUGGTT against Zfp456: the z-score is -1.7.
In the case of GGUCAAAACAUGUUGAAGGTT against B330016D10Rik, the z-score was 0.15.
Next, GGAUGCACUGAGGAACUCATT against Atg101: -0.573.
For the sequence GGUUCAAGUGACCAAGUUCTT against Odf3, the z-score is -0.487.
For GGAAUCAAACUGGAUUGAUTT against Pi4k2b, the z-score was 2.01 (active).
Next, GGUCUUAAAGCAUGAGAAGTT against Med8: 0.541; CCUGGCAUAAGUGGUUUUATT against Zfp82: 1.13; “GGCUAACCGAAGCCAUCCUTT against Tceal9”: 0.969.
Take CCAGAAUGUAAACUUGGUCTT against Trpv6: the z-score is 0.0508.
GGCAUCAAAGACAAUACAATT against Vmn1r15: the z-score was 3.19 (active).
With CGAGAAAAUGGAUUCUACCTT against Atp10d, the z-score is 0.314.
Next, GGAAAAUGUAAACAAGUACTT against Xpo5: -0.595.
As for CCCAGGUGAUUCUGAUAUUTT against Rpl30, the z-score is 0.534.
In the case of GCAGGUCCUGACCUAUGUGTT against Cyp27b1, the z-score is -0.556.
Next, GCAGGUUCAGGCAGUAAUUTT against Kpna4: 3.78 (active); GGAAAUCGAGCAAAAGACATT against Cep104: 1.5.
As for “GGUCAUUGAUCUCAGCAACTT against Optc”, the z-score is -0.427.
Take GGACCAGGGCAAAAUAUGATT against Pate6: the z-score was 0.727.
For the sequence GCCAAUUGGUUCCCUGUAATT against 1700034E13Rik, the z-score is -3.04 (active).
In the case of GCCUAUCACGAGCUAUGAUTT against Shkbp1, the z-score is -1.5.
For GCACUGGAAAUUGUAUAAATT against Hyal6, the z-score is 2.19 (active).
The figure for GGAGCUGCUUGCUCAAAGATT against Tmem65 is 0.61; for CGGGAAGAGUACUUGUUUUTT against Cfl1 it is 0.153.
As for GCUAGGACUACAGCUGGGATT against Snrnp48, the z-score was -2.56 (active).
Turning to GCUGAGACUUCGAGCCUAUTT against Polr2c, the z-score is -0.976.
In the case of CCGACUCCAGUUGAAUGUUTT against Tgif2, the z-score was -0.572.
Turning to GGUGAUUUAGUUGUGUAAATT against Calcr, the z-score is 0.294.
Turning to GGAGUUCUUCUUCAAUGAGTT against Kcnd3, the z-score is -1.3.
Turning to CCUAGGAUAGAGAUUGUUGTT against Ndufaf3, the z-score was 0.135.
On to ACCUUUUCAAAUCUGUGCGTT against Uts2b, for which the z-score is -0.928.
For the sequence GGACGACUGGAAGUUUUCUTT against 5830411N06Rik, the z-score is 3.95 (active).
As to GCACUUUCCUUUAUUGUGUTT against Fam117a, the z-score was -1.41.
The figure for GGUUGAAACUGCUCUCAAGTT against Prl2a1 is 1.77.
Regarding CCAUAAUUCAGCUAGACCUTT against Axin1, the z-score is 0.201.
For the sequence GGACUUAGUACCUGAUAACTT against Rtraf, the z-score was 0.838.
For GGUUCUACAUGUGAAACAATT against Zfp143, the z-score is -2.15 (active).
With GGUCUCUGUCUCCAAGAAATT against Fam53c, the z-score is -1.69.
Take AUAACCUAACUCACAACAATT against Olfr304: the z-score is -1.06.
For GCAUAUGGAGCAACUUGCUTT against Dsg1c, the z-score is -1.17.
The figure for CGGAAGUAAAAAGAACUACTT against Olfr1321 is 3.01 (active); for GGGUACAGUCCGAUACAGUTT against Nploc4 it is -1.79; for GGAACAAAGAGUUUAAGGATT against Olfr1415 it is 0.379.
In the case of CCUGAAGAGGAUGAUAUGGTT against Fam221a, the z-score was 0.144.
With GGGAAGCUGAUUAUACAUUTT against Serpinf1, the z-score was 3.22 (active).
The figure for GGUAUUUGAAUUUCGUCCCTT against Zc3h15 is 0.122.
The figure for GGUCCUGAAGAAGAUUGCATT against Hmox1 is -0.72.
Consider GCGACUUUAGCUAAACAUGTT against Kcns2, for which the z-score was 1.79.
With GGAAACCGUUUUUUUUUUCTT against Appbp2, the z-score was 2.16 (active).
GGCAUGUCUUAAUUUCAUUTT against Shisa2: the z-score was 0.333.
GCAGUACUAAGGAAGAUAUTT against Nudcd1: the z-score was -0.842.
For the sequence GGAUAUCAAAGACAAAGCATT against Vps53, the z-score was -2.58 (active).
Consider “GCUAGGAACGAGGAGCUAATT against Prrt3”, for which the z-score was 1.07.
In the case of CGAAGCUCAACAGAUUCCUTT against Prl7a2, the z-score was -0.278.
Turning to GGUAUUGACAGGGAUCUGATT against Limk1, the z-score is 1.19.
On to GCUGCUCAAGUUGUGGUGATT against Sord, for which the z-score is 1.56.
Regarding GCAAGACACUUGAUAACUCTT against Znrd1as, the z-score was 2.34 (active).
On to GGCUAUGCAUCUCCUGUCATT against Gata4, for which the z-score was -0.935.
Regarding CCCUAUGCAAUAUCAAAAUTT against Hnrnpa1, the z-score is 1.22.
With GGUCCUCUAAAGAAUAAAGTT against Cela3b, the z-score is 0.541.
Next, GCAAUCUCUCCUUUUGUGATT against Olfr1128: 0.426.
In the case of GGUGCUCCACAACACCUAUTT against 2510039O18Rik, the z-score was 2.05 (active).
On to CCUGAACCACUUGUUAAAUTT against Rnf10, for which the z-score was 0.124.
GGAGGUUACAUAACAGGUGTT against Itsn2: the z-score is 1.86.
GGGUGGUGUUCCAUGACAGTT against Ubp1: the z-score was -1.82.
As for GGUUAACUCCUUUUCUAGATT against Ints13, the z-score was -0.52.
For the sequence GGUCUGAUUGUCCUCUCUUTT against Slc35b4, the z-score is 3.25 (active).
Take GGUGCAACACUCUCUAUUUTT against Afap1l1: the z-score was 0.963.
In the case of GUUACAAAACAUCGGUGGGTT against Vsig2, the z-score is 1.06.
Regarding GGCAACUUUGUUAUAUACATT against Ctr9, the z-score is 0.212.
Regarding GGAACACUGGAAGAAAGAUTT against Arhgap35, the z-score is -1.21.
In the case of GGGACAUCAGAUUAUUCAUTT against Zfp87, the z-score was 1.43.
For CCCAGCAGAAUAACUGCCATT against Pantr1, the z-score was 2.55 (active).
GGUUAAGUGUGUUAAGUUCTT against Cipc: the z-score is 1.48.
GGCAAAGAGAUUGACAUUGTT against Kif2c: the z-score was -0.991.
GGAGCUGAGGGAACCUUGUTT against Slc35c1: the z-score is -2.67 (active).
As for GGUUAUAGCUUCAAUAGCUTT against Bphl, the z-score is -0.61.
On to CGGGAAGCUAUCAUCAAAATT against Rgs13, for which the z-score is 0.12.
Regarding GCAGACUCAUGCACUUGAATT against Olfr1165-ps, the z-score is -0.321.
Take CCAAGACUGUGACAAGUUUTT against Ctsz: the z-score was -0.557.
As for GGUAACAUCUCCAUCAGCCTT against Nxph3, the z-score was 0.34.
Regarding GUUUCUGGGUGAGCGCGAUTT against Fzd2, the z-score is 2.29 (active).
Consider GGGUUUCUAUGAAGAGAUCTT against Fhod1, for which the z-score was -0.624.
For the sequence ACGAUAUGUUGACCUUGGCTT against Cyp2c67, the z-score is -0.274.

These data come from PubChem BioAssay AID1508600 (Functional Genomics Laboratory (NCATS/FGL), 2020).
